# Results reported in ChEMBL document CHEMBL3988442, “University of Dundee, Small-Polar-MMV Screening Library” (2021).
# For some assays here: Potency and affinity values are given separately.
# Tests used:
# Parameters in all cases: scale not given: direction of the effect not stated beside the values
# [1] = target: Protein translocase subunit SecA (Escherichia coli (strain K12)) (UniProt P10408); test: Assay to Identify E. coli SecA ATPase Inhibitors; format: functional; conditions: 30 µM
# [2] = target: T1, Ubiquitin-activating enzyme e1, putative (Leishmania donovani (strain BPK282A1)) (UniProt E9BSI1); test: Leishmania donovani Ubiquitin Activating Enzyme (LdE1); format: functional; conditions: 30 µM
# T1 sequence (whole entry): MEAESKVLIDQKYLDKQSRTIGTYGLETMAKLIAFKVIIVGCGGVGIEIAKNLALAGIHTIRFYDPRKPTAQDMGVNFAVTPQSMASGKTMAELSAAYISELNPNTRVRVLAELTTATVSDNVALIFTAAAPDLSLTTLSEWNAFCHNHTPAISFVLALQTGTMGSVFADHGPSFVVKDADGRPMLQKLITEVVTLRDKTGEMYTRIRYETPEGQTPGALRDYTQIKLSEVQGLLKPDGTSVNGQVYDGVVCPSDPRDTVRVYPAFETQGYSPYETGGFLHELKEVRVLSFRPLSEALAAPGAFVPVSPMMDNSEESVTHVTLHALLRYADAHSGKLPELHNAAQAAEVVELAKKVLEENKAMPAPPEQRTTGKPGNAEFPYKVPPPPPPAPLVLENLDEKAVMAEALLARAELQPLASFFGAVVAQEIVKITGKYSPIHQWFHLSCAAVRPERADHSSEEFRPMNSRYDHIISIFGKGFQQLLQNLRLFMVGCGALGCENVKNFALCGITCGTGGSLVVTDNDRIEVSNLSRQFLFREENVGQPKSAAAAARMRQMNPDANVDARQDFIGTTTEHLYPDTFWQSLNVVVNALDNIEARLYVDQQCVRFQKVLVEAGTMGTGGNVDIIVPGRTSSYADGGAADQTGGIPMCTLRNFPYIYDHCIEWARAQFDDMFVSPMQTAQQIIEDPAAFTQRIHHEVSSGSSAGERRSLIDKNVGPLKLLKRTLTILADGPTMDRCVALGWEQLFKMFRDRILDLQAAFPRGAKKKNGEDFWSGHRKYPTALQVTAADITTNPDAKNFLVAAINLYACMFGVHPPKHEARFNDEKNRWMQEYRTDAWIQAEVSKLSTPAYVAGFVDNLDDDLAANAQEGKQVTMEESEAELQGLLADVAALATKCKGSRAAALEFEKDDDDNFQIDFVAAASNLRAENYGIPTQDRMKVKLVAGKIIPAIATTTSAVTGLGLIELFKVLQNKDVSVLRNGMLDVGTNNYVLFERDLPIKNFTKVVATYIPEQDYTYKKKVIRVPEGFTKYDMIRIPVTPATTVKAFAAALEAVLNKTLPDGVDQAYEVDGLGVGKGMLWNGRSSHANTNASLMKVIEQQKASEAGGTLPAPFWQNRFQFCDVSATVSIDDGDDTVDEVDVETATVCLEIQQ
# [3] = target: AMP-activated protein kinase, AMPK (Homo sapiens) (UniProt P54646+O43741+P54619+Q9UGJ0+Q9Y478+Q13131+Q9UGI9); test: AMP-dependent Kinase enzyme assay. An in vitro enzyme assay that detects ADP turnover that is directly proportional to AMPK activity. This uses naive AMPK that is activated during the assay with MK-8722; format: functional; conditions: 30 µM
# [4] = target: Sialic acid-binding Ig-like lectin 9 (Homo sapiens) (UniProt Q9Y336); test: Hs-Siglec9 ALPHAscreen SOP 20170721; conditions: 10 µM
# Trypanosoma cruzi = test: Trypanosoma cruzi phosphomannomutase and mannose-1-phosphate guanylyltransferase assay; format: functional; conditions: 10 µM
# [5] = target: T2, Arginase-2, mitochondrial (Homo sapiens) (UniProt P78540); test: in vitro enzyme assay to detect the production of urea directly proportional to the activity of Arginase II; format: functional; conditions: 33.3 µM; also: in the data most compounds retested in dose-response had high values
# T2 sequence (whole entry): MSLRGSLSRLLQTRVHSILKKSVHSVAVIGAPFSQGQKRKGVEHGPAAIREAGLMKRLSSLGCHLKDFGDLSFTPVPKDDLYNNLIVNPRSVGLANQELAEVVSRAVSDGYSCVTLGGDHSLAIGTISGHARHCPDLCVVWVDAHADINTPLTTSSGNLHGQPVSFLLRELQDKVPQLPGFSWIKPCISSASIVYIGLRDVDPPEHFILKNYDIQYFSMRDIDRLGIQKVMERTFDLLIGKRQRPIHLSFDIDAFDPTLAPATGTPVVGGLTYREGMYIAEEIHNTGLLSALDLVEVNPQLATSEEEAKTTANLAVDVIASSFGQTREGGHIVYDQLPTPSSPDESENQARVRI
# [6] = target: T3, Proteasome subunit beta (Trypanosoma cruzi) (UniProt O96673); test: Trypanosoma cruzi proteasome chymotrypsin-like activity (TcProtChymo) assay.; also: in the data most compounds retested in dose-response had high values; format: functional; conditions: 9.37 µM
# T3 sequence (whole entry): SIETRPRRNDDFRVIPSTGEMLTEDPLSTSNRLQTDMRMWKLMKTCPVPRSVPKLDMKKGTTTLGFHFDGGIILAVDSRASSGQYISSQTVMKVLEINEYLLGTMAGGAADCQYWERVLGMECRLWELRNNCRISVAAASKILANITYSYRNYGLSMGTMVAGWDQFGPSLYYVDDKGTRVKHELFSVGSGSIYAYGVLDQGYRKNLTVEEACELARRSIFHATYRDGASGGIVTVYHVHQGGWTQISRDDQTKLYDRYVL
# Homo sapiens = organism: Homo sapiens; test: To identify inhibition of the IFN signalling (Jak-Stat) pathway via expression of an eGFP reporter gene under the control of an IFN-stimulated response element (ISRE) containing MxA promoter.; format: functional; conditions: 30 µM
# [7] = target: T4, Tyrosyl-tRNA synthetase, putative (Trypanosoma cruzi (strain CL Brener)) (UniProt Q4DSP6); test: Trypanosoma cruzi tyrosyl tRNA synthetase (TcYRS) _High Tyrosine SOP; format: functional; conditions: 30 µM; also: in the data most compounds retested in dose-response had high values
# T4 sequence (whole entry): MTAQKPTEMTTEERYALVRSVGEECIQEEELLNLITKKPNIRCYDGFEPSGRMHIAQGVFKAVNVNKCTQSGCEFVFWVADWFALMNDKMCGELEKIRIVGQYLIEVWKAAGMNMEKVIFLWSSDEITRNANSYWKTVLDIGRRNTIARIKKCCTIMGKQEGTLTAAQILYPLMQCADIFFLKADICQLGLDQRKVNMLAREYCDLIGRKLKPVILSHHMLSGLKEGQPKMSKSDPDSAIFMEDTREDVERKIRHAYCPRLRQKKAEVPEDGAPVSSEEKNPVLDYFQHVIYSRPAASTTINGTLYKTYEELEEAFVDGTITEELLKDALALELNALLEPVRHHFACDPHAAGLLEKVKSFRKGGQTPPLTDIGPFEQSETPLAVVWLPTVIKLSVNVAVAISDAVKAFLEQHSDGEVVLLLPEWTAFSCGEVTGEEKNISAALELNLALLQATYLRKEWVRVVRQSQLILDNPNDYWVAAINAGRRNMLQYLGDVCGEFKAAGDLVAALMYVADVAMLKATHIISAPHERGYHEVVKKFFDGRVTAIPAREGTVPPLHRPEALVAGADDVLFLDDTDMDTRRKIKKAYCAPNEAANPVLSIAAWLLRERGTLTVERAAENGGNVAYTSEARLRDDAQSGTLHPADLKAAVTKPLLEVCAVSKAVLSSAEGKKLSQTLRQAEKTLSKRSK
# [8] = target: T4, Tyrosyl-tRNA synthetase, putative (Trypanosoma cruzi (strain CL Brener)); test: Trypanosoma cruzi tyrosyl tRNA synthetase (TcYRS) SOP; format: functional; conditions: 30 µM
# [9] = target: Chromo domain-containing protein 1 (Saccharomyces cerevisiae (strain ATCC 204508 / S288c) (Baker's yeast)) (UniProt P32657); test: ScCHD-1 Enzyme Inhibition Assay; format: functional; conditions: 30 µM; also: in the data most compounds retested in dose-response had high values
# Sequence of Chromo domain-containing protein 1 (Saccharomyces cerevisiae (strain ATCC 204508 / S288c) (Baker's yeast)) (P32657 whole entry, the tested form may be a part): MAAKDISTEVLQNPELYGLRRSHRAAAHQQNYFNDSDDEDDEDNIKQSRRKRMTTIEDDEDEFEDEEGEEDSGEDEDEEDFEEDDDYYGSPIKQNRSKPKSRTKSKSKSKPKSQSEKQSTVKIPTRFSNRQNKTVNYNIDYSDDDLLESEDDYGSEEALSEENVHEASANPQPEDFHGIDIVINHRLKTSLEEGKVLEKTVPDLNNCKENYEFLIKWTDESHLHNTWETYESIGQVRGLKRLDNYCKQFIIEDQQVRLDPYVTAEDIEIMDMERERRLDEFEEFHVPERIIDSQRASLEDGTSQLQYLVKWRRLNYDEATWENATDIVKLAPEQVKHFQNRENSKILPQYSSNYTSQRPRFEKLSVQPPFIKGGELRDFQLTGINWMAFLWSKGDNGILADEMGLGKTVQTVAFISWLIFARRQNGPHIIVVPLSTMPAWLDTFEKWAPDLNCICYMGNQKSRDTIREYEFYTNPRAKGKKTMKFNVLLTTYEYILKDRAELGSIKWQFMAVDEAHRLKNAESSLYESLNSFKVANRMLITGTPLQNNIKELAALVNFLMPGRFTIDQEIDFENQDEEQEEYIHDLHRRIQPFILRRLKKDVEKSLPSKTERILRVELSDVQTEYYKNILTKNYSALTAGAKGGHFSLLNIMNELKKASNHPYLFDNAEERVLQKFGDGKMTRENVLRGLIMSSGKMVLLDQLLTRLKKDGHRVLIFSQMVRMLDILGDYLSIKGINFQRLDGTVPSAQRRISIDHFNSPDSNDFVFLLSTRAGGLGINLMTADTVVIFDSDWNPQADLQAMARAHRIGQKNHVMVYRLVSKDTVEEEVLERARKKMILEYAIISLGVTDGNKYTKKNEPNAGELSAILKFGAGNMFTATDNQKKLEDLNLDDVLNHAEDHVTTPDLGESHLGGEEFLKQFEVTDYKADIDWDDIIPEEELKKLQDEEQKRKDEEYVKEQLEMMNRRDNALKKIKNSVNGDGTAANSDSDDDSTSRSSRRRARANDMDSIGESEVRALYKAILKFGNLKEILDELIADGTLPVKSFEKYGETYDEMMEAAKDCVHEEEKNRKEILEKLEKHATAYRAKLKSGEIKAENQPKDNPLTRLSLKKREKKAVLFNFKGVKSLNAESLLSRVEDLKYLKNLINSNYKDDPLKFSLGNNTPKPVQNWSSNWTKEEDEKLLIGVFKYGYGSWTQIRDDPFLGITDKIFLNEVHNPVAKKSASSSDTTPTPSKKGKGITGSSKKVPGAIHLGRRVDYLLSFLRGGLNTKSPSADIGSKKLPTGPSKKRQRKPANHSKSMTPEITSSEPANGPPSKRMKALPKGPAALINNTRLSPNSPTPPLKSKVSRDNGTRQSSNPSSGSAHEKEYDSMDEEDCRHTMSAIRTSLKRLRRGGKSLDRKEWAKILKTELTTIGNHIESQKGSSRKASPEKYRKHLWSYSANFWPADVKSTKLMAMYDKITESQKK
# Sequence of Protein translocase subunit SecA (Escherichia coli (strain K12)) (P10408 whole entry): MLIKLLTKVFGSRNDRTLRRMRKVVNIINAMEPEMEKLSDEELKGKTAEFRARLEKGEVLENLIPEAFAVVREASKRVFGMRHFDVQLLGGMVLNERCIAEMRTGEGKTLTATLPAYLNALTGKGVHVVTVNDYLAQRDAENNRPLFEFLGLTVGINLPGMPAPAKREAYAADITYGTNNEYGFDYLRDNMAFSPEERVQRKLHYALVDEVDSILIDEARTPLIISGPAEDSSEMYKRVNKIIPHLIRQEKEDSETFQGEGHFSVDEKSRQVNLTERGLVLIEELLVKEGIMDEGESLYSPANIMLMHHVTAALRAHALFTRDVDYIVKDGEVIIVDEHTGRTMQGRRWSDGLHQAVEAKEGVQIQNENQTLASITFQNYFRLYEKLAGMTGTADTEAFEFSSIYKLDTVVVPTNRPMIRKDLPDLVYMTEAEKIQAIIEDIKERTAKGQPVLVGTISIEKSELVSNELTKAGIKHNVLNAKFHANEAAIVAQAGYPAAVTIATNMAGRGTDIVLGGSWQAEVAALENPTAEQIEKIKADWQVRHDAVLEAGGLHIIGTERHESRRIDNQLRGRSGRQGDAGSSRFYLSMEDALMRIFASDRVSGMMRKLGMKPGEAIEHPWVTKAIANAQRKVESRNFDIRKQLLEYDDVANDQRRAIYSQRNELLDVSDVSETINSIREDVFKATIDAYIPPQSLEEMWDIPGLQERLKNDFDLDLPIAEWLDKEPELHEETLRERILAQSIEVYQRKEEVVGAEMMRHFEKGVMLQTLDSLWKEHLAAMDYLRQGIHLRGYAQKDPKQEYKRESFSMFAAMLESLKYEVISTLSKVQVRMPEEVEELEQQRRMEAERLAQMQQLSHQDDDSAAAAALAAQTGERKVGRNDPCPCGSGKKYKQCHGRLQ
# Sequence of Sialic acid-binding Ig-like lectin 9 (Homo sapiens) (Q9Y336 whole entry): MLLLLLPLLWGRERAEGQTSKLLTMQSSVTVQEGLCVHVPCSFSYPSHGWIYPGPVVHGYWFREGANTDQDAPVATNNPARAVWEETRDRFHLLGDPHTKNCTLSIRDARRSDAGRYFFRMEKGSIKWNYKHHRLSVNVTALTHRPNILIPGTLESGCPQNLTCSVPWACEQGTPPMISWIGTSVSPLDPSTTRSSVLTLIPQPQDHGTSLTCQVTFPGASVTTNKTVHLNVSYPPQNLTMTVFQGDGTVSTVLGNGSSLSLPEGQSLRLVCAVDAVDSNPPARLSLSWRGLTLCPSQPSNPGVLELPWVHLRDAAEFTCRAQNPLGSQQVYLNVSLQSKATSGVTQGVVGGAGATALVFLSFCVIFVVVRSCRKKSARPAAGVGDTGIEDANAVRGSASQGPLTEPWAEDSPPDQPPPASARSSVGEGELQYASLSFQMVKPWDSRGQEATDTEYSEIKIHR
Compound,Percent Effect [1] [%],Percent Effect [2] [%],Percent Effect [3] [%],Percent Effect [4] [%],Percent Effect (Trypanosoma cruzi) [%],Percent Effect [5] [%],Percent Effect [6] [%],Percent Effect (Homo sapiens) [%],Percent Effect [7] [%],Percent Effect [8] [%],Percent Effect [9] [%]
Cn1cccc1C(=O)N1CCc2ncnc(C3CC3)c2CC1,-4.53,13.3,9.69,-5.45,-5.12,-0.699,21.1,22.4,0,6.41,-1.35
CC(=O)N1CCn2c(COCc3csc(C)n3)cnc2C1C (stereo unspecified),-5.84,18.7,-3.96,4.19,4.05,-55.7,9.57,7.41,-10.4,15,-9.91
O=C(CN1CCOC(Cn2cccn2)C1)NCc1cccs1 (stereo unspecified),0.0678,-2.7,-5.7,11.3,1.58,-0.924,1.98,-5.12,0.99,3.66,-4.1
O=C1CC2(CCN(S(=O)(=O)C3CC3)C2)CN1c1cncnc1 (stereo unspecified),1.95,16,-1.36,-1.59,1.54,-50.7,9.74,5.32,6.25,27.5,-4.67
Cc1nn(C)c(Cl)c1C1CCCN1c1ncnc2sccc12 (stereo unspecified),-6.84,-2.67,-2.13,8.98,5.36,7.29,1.4,35.8,0.546,3.7,0.644
CCOc1ccccc1C(CC(=O)Nc1ccc(C)cn1)NC(C)=O (stereo unspecified),-3.17,10.5,7.35,5.85,6.77,1.15,4.34,4.19,8.33,17.1,-15.3
CCc1nc(CN2CCCN(c3nccs3)CC2)no1,-2.88,15.6,-3.3,-7.59,-3.93,1.78,12.5,26.3,3.88,9.76,-8.02
CNc1nc2c(c(C(=O)N3CCCC3)n1)CN(Cc1nccn1C)CC2,-4.21,16.4,-8.14,7.16,2.38,-2.79,19.4,8.05,7.29,8.64,-2.56
O=C(NCC1CC1)[C@@H]1CCO[C@@H]2CCN(Cc3ccco3)C[C@H]21,-1.9,-2.67,1.99,-4.47,-2.9,-55.7,-1.2,5.41,-3.12,-10,-0.123
Cc1cnn(CCNCc2csc(-c3cccs3)n2)c1,-2.47,-2.63,5.67,8,-0.564,-1.92,13.7,0.0858,-3.43,0,6.81
COc1cc(C)nc(N2CCN(C(=O)c3ccc(Cl)o3)CC2)n1,-3.23,2.7,-4.07,-1.86,2.17,-0.802,-3.06,-0.0966,2.46,3.7,1.52
O=C(Cn1ccc2ccccc21)NCc1ccc(C(=O)O)cc1,-5.35,2.63,10.1,1.77,-1.85,0,15.8,-18.3,-1.06,10.4,-0.974
CC(C)NC(=O)NCCCc1cc(N)n(-c2ccccc2)n1,-2.64,5.48,-7.43,15.8,5.09,-6.82,24.8,14.3,5.38,17.5,-8.17
O=C(c1ccccc1-c1ccccc1)N1CCOC2(CNCCOC2)C1 (stereo unspecified),-2.01,8.11,-0.846,7.99,0,4.76,17.9,1.86,5.82,14.6,-1.37
N#Cc1cccc(C(=O)N2CCc3ncc(Cn4cccn4)n3CC2)c1,-2.76,-5.33,6.89,-4.2,-1.74,-56.1,2.22,-20.1,-3.12,-2.5,-3.63
CC(C)C1CN(C(=O)c2nccnc2N)CCS1 (stereo unspecified),-2.86,10.4,-7.56,11,3.83,-92.4,6.32,14.5,3.23,8.64,-9.31
